“And” between values parts separate entries of the source, which are not always exact repeats. Equal values may be shown once. About 83,000 compounds went through this panel and 20% of them were active in at least one assay; those are over-represented in the sample as a whole.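 96-well plates, one dose, 48 hours. Percent growth reported; active if below 10.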 A number with no mark means an inactive call. The source made the active and inactive calls.
tested on: HL-60(TB) leukemia; assay: NCI-60 one-dose screen, 48 h (100 = growth as untreated, 0 = no growth, -100 = all killed); details: 10 µM unless noted

Row | SMILES | growth
1 | CN(C)C(=S)SC(=S)N(C)C | 103% and 93.8%
2 | c1nc(SC2=NCCN2)c2[nH]cnc2n1 | 22.6%
3 | O=C(O)C1C2CC3C(OC(=O)C31)C2Br (stereo not given) | 97% and 103%
4 | CNC(=O)c1ccc(C)c(-n2c(C)cc(OCc3ccc(F)cc3F)c(Br)c2=O)c1 | 61.1% and 91%
5 | Nc1nc2ccc(-c3nc4ccc5[nH]ncc5c4c4c3CCCC4)cc2s1 | 94.7%
6 | CCOC(=O)C(CCC(C)C)C(=O)OCC | 72.8%
7 | O=C(CSc1nc2ccc([N+](=O)[O-])cc2[nH]1)Nc1ccc(F)c(Cl)c1 | 10.7%
8 | CC(=O)OCC(COC(C)=O)(COC(C)=O)COC(C)=O | 104%
9 | COc1ccc(C2SC(C)C(=O)N2CCc2cccs2)cc1OC (stereo not given) | 74.5%
10 | COc1ccc(/C=C(\C#N)c2ccc([N+](=O)[O-])cc2)c2ccccc12 | 85.4%
11 | CCc1cc2c(c3ccc(C(=O)CBr)cc13)CCCC2 | 97.7%
12 | CCN(CC)C(=O)/C=C(/C)c1ccccc1 | 101%
13 | COc1ccc(Cn2c(Br)c3c(c2-c2cc(OC)c(OC)c(OC)c2)CCc2sc(NC(C)=O)nc2-3)cc1 | 15.2%
14 | Nc1c(C(=O)c2ccc(Br)cc2)sc2nc3c(cc12)CCCC3 | 94.7%
15 | Fc1ccc2c(c1)c(-c1nc(-c3c[nH]c4ncccc34)cs1)cn2CCCN1CCCCC1 | 24.2%
16 | CN1CCN(Cc2ccc(NC(=O)c3cncc(C#Cc4cnc(N)c5ccccc45)c3)cc2C(F)(F)F)CC1 | -46.3% (active)
17 | C=CCSc1n[nH]c(-c2cccs2)n1 | 111%
18 | COc1cc(-c2nc(/C=C3/C(=O)Nc4ccccc43)c3ccccn23)cc(OC)c1OC | 89.6%
19 | C=C(C)[C@@H]1CC[C@]2(CO)CC[C@]3(C)[C@H](CC[C@@H]4[C@@]5(C)C=C(C#N)C(=O)C(C)(C)[C@@H]5CC[C@]43C)[C@@H]12 | -26.1% (active)
20 | O=C(CN1CCCCC1)Nc1nc(-c2cc3ccccc3oc2=O)cs1 | 93.8%

Row | SMILES | growth
21 | CCCC1CCC(=C2C(=O)CCC2=O)O1 (stereo not given) | 148% and 153%
22 | CC(C)(C)CC(C)(C)c1ccc(OCCOCC[N+](C)(C)CC(=O)[O-])cc1 | 96.1%
23 | COc1cc(-c2nn(-c3ccc(NC(=O)c4ccc(Cl)c(C(F)(F)F)c4)cc3)cc2-c2ccncc2)ccc1Cl | 12%
24 | CN1CCN(Cn2nc(-c3cc(F)c(Cl)cc3Cl)n(/N=C/c3ccc(N(C)C)cc3)c2=S)CC1 | 83.1%
25 | CCOC(=O)c1sc2ncnc(Nc3ccc4c(cnn4C(=O)Nc4ccc(C)c(Cl)c4)c3)c2c1C | 95.3%
26 | Cc1ccc(S(=O)(=O)Nc2ccc(-c3cc(-c4cccc(F)c4)c(C#N)c(N)n3)cc2)cc1 | -14.9% (active)
27 | CCOC(C)(c1ccc(Cl)cc1)C1CCNCC1 (stereo not given) | 86.1%
28 | N[C@H]1CN(C(=O)c2cc3cc(Br)c(F)c(F)c3[nH]2)C[C@@H]1O | 98.5%
29 | COCCOC(=O)NC(=O)Nc1ccc(/C(=N/O)c2ccc(Cl)cc2)cc1 | -20.4% (active)
30 | Cn1c(=O)c2[nH]c(CCCCC(=O)O)nc2n(C)c1=O | 60.6%
31 | O=C1/C(=C/c2cccc(O)c2)COc2ccc(O)cc21 | 52.1%
32 | COc1ccc(-c2cnnn2-c2nonc2-n2cccc2)cc1 | -37.9% (active)
33 | COc1cc(C2CC(c3cccc(Nc4ccnc5cc(Cl)ccc45)c3)=NN2C=O)cc(OC)c1OC (stereo not given) | -7.92% (active)
34 | NC(=S)N/N=C(\c1ccc(Br)cc1)C1CC1 | 65.6% and 64.8%
35 | NC(N)=NCCCCCNc1noc(Cc2c[nH]c3cc(Br)ccc23)n1 | 44.9%
36 | O=C(N/N=C/c1c(Cl)cccc1Cl)c1cccnc1Nc1cccc(C(F)(F)F)c1 | 28.1%
37 | Cc1[nH]c(C(=O)Nc2ccc(C(=O)N3CCN(c4cc5c(cc4F)c(=O)c(C(=O)O)cn5C4CC4)CC3)cc2OC(C)C)c(Cl)c1Cl | 92.7%
38 | Cn1c(-c2c(N)n(Cc3ccc(C(F)(F)F)cc3)c3nc(C#N)c(C#N)nc23)nc2ccccc21 | -54.6% (active)
39 | N#CC(C#N)=NO | 104%
40 | COc1ccc(Cl)c([N+](=O)[O-])c1 | 98.6%
